# m5-HT2A agonist: mouse HTR2A agonism via beta-arrestin recruitment; CHO-K1 mHTR2A beta-arrestin complementation, luminescence; percent of 30 µM serotonin response; AID 624169; activation, % at 7.6 µM; actives 0.66% (n = 360,000);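 active means activation above a run cutoff, the mean activation of all tested compounds plus 3 SD, cut at about 14% in these data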;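 further: 0% = plate median of compound wells and 100% = 30 µM serotonin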
# CTSL1 counter: blocks F. hepatica cathepsin L1 in PFM18AAP counter-screen; recombinant F. hepatica cathepsin L1, Z-Leu-Arg-MCA fluorescence; inhibition, % at 5.96 µM; actives 0.49% (n = 300,000); AID 1906;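 active means inhibition above the mean of all tested compounds plus 3 SD, set per screening campaign, cut at about 17% in these data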;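 further: 0% = plate median of test compound wells and 100% = 1 µM Z-Phe-Ala-diazomethylketone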
# LANA-H2B inh: blocks KSHV LANA binding to histone H2A/H2B; Q9QR71; cell-free LANA-H2A/H2B peptide, fluorescence polarization; inhibition, % (no concentration beside the values); actives 0.6% (n = 320,000); in the data active means inhibition mostly above about 10%, no sharp cut-off; inactive means mostly below about 6.7%
# HDAC3 inhib: blocks human histone deacetylase 3 | actives 0.15% (n = 320,000) | recombinant HDAC3, fluorogenic peptide/trypsin coupled, fluorescence | inhibition, % at 8.3 µM | O15379 | AID 2718; in the data active means inhibition above about 26%, passing the limit was not always enough
# Target sequence (O15379 whole entry, looked up): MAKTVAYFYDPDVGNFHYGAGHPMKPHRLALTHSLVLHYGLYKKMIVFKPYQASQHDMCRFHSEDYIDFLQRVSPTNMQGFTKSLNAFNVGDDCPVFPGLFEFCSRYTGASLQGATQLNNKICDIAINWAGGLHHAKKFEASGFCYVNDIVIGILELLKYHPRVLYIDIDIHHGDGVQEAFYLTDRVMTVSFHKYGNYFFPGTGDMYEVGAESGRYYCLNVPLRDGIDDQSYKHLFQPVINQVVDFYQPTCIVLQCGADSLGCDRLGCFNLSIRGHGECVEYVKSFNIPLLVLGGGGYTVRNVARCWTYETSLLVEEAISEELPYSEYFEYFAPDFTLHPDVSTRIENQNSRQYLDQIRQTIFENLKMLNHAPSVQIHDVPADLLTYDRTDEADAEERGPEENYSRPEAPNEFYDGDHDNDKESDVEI
# OPRM1 ag: OPRM1 agonism in mouse HTR2A counterscreen | shares compounds with m5-HT2A agonist | U2OS OPRM1 beta-arrestin PathHunter, luminescence; DMSO 0%, DAMGO 9.3 µM 100% | activation, % at 9.3 µM | actives 5.3% (n = 2,300) | AID 624380;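 active means mean activation above the mean of DMSO-only wells plus 3 SD, cut at about 0.5% in these data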
# HTR2A ag conf: mouse HTR2A agonism confirmed | CHO-K1 PathHunter beta-arrestin recruitment, luminescence; DMSO 0%, 30 µM serotonin 100% | activation, % at 7.6 µM | AID 624381 | shares compounds with m5-HT2A agonist | actives 19% (n = 2,300);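 active means mean activation across triplicates above the hit threshold derived in the original primary screen, cut at about 15% in these data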
# * marks the source's active call; other numbers are inactive results; / = no result given; ! = not active in a repeat. Most compounds without a hit are left out; they make up all but 1.7% or so of the library.
SMILES,m5-HT2A agonist,CTSL1 counter,LANA-H2B inh,HDAC3 inhib,OPRM1 ag,HTR2A ag conf
Cc1cc(C)n2nc(CNS(=O)(=O)c3ccc(C(C)(C)C)cc3)nc2n1,22*,/,/,/,0,2
NC(=O)CC(c1ccccc1)c1ccco1 (configuration not stated),1,1,0,2,/,/
COc1cccc(C(=O)N2CCN(C(=O)C3CC3)CC2)c1,0,/,/,/,/,/
OCCNc1ncnc2c1ncn2[C@H]1CN(Cc2ccncc2)C[C@@H](CO)O1,15*,/,/,/,/,-5
COc1ccc(C(=O)N(C)C2CCCN(Cc3ccccc3F)C2)cc1OC (configuration not stated),17*,0,0,4,-1,-3
CC(=O)c1cc(NC(=O)c2ccccc2)c(=O)oc1C,4,2,0,-1,/,/
Cc1ccc(S(=O)(=O)c2cnc(-c3ccccc3)nc2N2CCN(C)CC2)cc1,51*,2,-1,0,0,17*
COc1ccccc1OCCn1ccnc1,16*,-4,-2,-5,-1,-6
COc1ccc(CC(N)c2csc(NC(=O)c3cccc(OC(F)(F)F)c3)n2)cc1 (configuration not stated),-2,/,/,/,/,/
CCCCC(c1nnnn1CC1CCCO1)N1CCN(c2nc3ccccc3s2)CC1 (configuration not stated),16*,/,/,/,-1,9
COc1ccccc1NC(=O)c1ccc(NC(=O)COC(=O)c2cccnc2Cl)cc1,-4,/,1,1,/,/
COc1ccc(N(CC(=O)Nc2cccc(N(C)S(C)(=O)=O)c2)S(=O)(=O)c2ccc(C)cc2)cc1,-6,-2,-2,13,/,/
C=Cc1cc2c(cc1O)CCC1C2CCC2(C)C(O)CCC12 (configuration not stated),-1,/,/,/,/,/
CN(C)S(=O)(=O)c1ccc(C(=O)NCc2cccs2)cc1,2,-1,4,4,/,/
COCCC(=O)Nc1ccc2c(c1)CN(C(=O)CSC)CC2,7,0,2,-7,/,/
CC1=C(C(=O)N(C)C)CC(CC(=O)NC2CCCC2)C(=O)N1CCCN1CCCC1=O (configuration not stated),3,/,/,/,/,/
Cc1ccc(CCNS(=O)(=O)c2ccc3c(c2)C(C)(C)C(=O)N3C)cc1,-5,-3,12,-2,/,/
O=C(O)CNC(=O)c1ccc(Oc2c(F)c(F)c(Oc3ccc(C(=O)NCC(=O)O)cc3)c(F)c2F)cc1,-1,-2,-1,-2,/,/
CC(Oc1ccc2c3c(c(=O)oc2c1)CCCC3)C(=O)NCc1ccncc1 (configuration not stated),3,6,0,-26,/,/
N=c1sccn1CC(=O)Nc1cccc2ccccc12,20*,2,-3,-3,0,7
Cc1cc(=O)[nH]c(SCC(=O)Nc2ccccc2[N+](=O)[O-])n1,0,3,1,-2,/,/
CCCn1c(=O)n(C)c(=O)c2c(SCC(=O)NCC(c3ccccc3)N(C)C)nc(CC(C)C)nc21 (configuration not stated),-7,4,-8,3,/,/
COc1ccccc1-n1c(SC(C)C(=O)NCC2CCCO2)nc2cc(Cl)ccc2c1=O (configuration not stated),-4,0,2,-5,/,/
CN1CCN(c2nc(-c3ccccc3)ncc2S(C)(=O)=O)CC1,-7,-13,9,-4,/,/
O=C1Nc2ccccc2/C1=C/c1ccc([N+](=O)[O-])cc1,28*,-7,3,0,1.0*,-1
SMILES,m5-HT2A agonist,CTSL1 counter,LANA-H2B inh,HDAC3 inhib,OPRM1 ag,HTR2A ag conf
Cc1cc2oc(=O)cc(CN3CCN(c4ccc(Cl)c(Cl)c4)CC3)c2cc1Cl,17*,/,/,/,0,2
COc1ccccc1-n1cnnc1SCC(=O)N1CCOCC1,-1,-3,0,-1,/,/
CN1CCN(C(c2ccc(Cl)cc2)c2cc(Cl)c3cccnc3c2O)CC1 (configuration not stated),-31,-1,3,8,/,/
COc1ccc2nc(SCC(=O)Nc3ccccc3)[nH]c2c1,19*,1,1,2,0,-1
COc1cc(NC(=O)C2CC(c3ccccc3Cl)=NO2)cc(OC)c1OC (configuration not stated),18*,4,0,3,-1,-3
c1csc(C(c2nnnn2C2CCCCC2)N2CCN(c3nc4ccccc4s3)CC2)c1 (configuration not stated),15*,/,/,/,-1,8
CCc1nc2ccc(C(=O)N3CCN(S(=O)(=O)CC)CC3)cn2c1N(C)Cc1cccs1,17*,/,/,/,-1,-4
COc1ccc(N(CC(=O)NC(C)(C)C)C(=O)CCC(=O)Nc2nccs2)c(OC)c1,0,-3,-1,0,/,/
COc1cccc(C(=O)/C=C/Nc2ccc(S(=O)(=O)Nc3cc(OC)nc(OC)n3)cc2)c1,2,0,-2,-10,/,/
Cc1cc(C)n(CCN(C)Cc2nc(Cc3ccccc3F)no2)n1,38*,-1,2,2,-1,-2
CC(C)N=c1scc(-c2ccco2)n1/N=C/c1ccc(O)c(O)c1,18*,3,5,2,1.1*,10
COc1ccc(NC(=O)COC(=O)c2ccc(S(=O)(=O)N3CCCCCC3)cc2)c(OC)c1,-3,/,/,/,/,/
C/C(CC(=O)Nc1ccc(N(C)C)cc1)=N\NC(=O)c1ccc(Cl)cc1,-6,-1,-1,5,/,/
O=C(NCC(c1ccco1)N1CCN(c2ccccc2F)CC1)c1ccco1 (configuration not stated),15*,2,3,4,-1,36*
CNc1ccc(C(=O)c2ccccc2C(=O)O)cc1[N+](=O)[O-],19*,0,3,6,-1,-3
CCOC(=O)CCC(=O)Nc1ccc(S(=O)(=O)Nc2cc(OC)nc(OC)n2)cc1,22*,-10,4,-5,-1,-4
COc1cc(Nc2nc3c(N)cc(C(F)(F)F)cc3nc2-c2ccccc2)cc(OC)c1OC,3,/,/,/,/,/
COc1ccc2c(c1)c(=O)oc1cc(OCC(=O)NC3CC3)ccc12,15*,0,-1,6,0,-4
Cc1cc(C(=O)CSc2nc3ccccc3[nH]2)c(C)n1CC1CCCO1 (configuration not stated),25*,2,0,0,0,10
CCC(C)NC(=O)CSc1ccc(S(=O)(=O)N(C)C2CCCCC2)cn1 (configuration not stated),-2,/,3,-1,/,/
Cc1ccc(C(NC(=O)c2cccc(S(=O)(=O)N3CCN(C)CC3)c2)c2ccccc2)cc1 (configuration not stated),-3,/,5,3,/,/
COc1ccc(CNC(=O)c2ccc(C(C)(C)C)cc2)cc1,-4,0,-2,4,/,/
O=c1[nH]ccc2c(O)cccc12,16*,-3,0,-3,0.7*,4
